# Laboratory results as given in PubChem BioAssay AID1159580 (chemical genetic matrix, 2015).
# Hit rate of the full screen: of about 5,500 compounds, about 2,000 (36%) were called active. Not shown: some 18% with an inconclusive outcome. The list shows a part of the results. Unmarked numbers belong to inactive results. Rule as the data show it: active = normalized growth mostly below about 0.91 (no sharp cut-off); inconclusive = no clear call, values can overlap the other calls; inactive = mostly above about 0.92.
# Test: chemical genetic growth profiling, strain panel (AID 1159580);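 also: tested at 20 µM; growth read once vehicle control cultures reached saturation at 30 °C; 1 = growth at the plate median or of vehicle wells; lower values mean less growth of the strain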
# Conditions: S. cerevisiae deletion strains, growth OD
structure (smiles),measurement,setting,value
COc1cccc(-c2cc(=O)c3ccc(OC)cc3o2)c1,normalized growth,"locus YAL013W, strain DEP1, active compounds read low",0.93
same,normalized growth,"locus YAL021C, strain ccr4, active compounds read low",0.964
same,normalized growth,"locus YAL026C, strain drs2, active compounds read low",0.936
same,normalized growth,"locus YAL030W, strain snc1, active compounds read low",0.943
same,normalized growth,"locus YBL061C, strain skt5, active compounds read low",0.929
same,normalized growth,"locus YBR009C, strain hhf1, active compounds read low",0.891 (active)
same,normalized growth,"locus YBR021W, strain FUR4, active compounds read low",0.942
same,normalized growth,"locus YBR023C, strain chs3, active compounds read low",0.897 (active)
same,normalized growth,"locus YBR171W, strain sec66, active compounds read low",0.916
same,normalized growth,"locus YBR229C, strain ROT2, active compounds read low",0.959
same,normalized growth,"locus YBR231C, strain swc5, active compounds read low",0.922
same,normalized growth,"locus YBR279W, strain paf1, active compounds read low",0.944
same,normalized growth,"locus YCL011C, strain gbp2, active compounds read low",0.938
same,normalized growth,"locus YCL016C, strain dcc1, active compounds read low",0.96
same,normalized growth,"locus YCL061C, strain MRC1, active compounds read low",0.944
same,normalized growth,"locus YCL069W, strain vba3, active compounds read low",0.947
same,normalized growth,"locus YCR088W, strain abp1, active compounds read low",0.938
same,normalized growth,"locus YDL005C, strain med2, active compounds read low",0.973
same,normalized growth,"locus YDL035C, strain GPR1, active compounds read low",0.922
same,normalized growth,"locus YDL040C, strain nat1, active compounds read low",0.948
same,normalized growth,"locus YDL074C, strain BRE1, active compounds read low",0.837
same,normalized growth,"locus YDL101C, strain DUN1, active compounds read low",0.954
same,normalized growth,"locus YDL134C, strain PPH21, active compounds read low",0.978
same,normalized growth,"locus YDL185W, strain tfp1, active compounds read low",0.978
same,normalized growth,"locus YDL192W, strain arf1, active compounds read low",1.04
same,normalized growth,"locus YDR001C, strain nth1, active compounds read low",0.935
same,normalized growth,"locus YDR069C, strain doa4, active compounds read low",0.96
same,normalized growth,"locus YDR101C, strain arx1, active compounds read low",1.04
same,normalized growth,"locus YDR137W, strain rgp1, active compounds read low",0.929
same,normalized growth,"locus YDR150W, strain NUM1, active compounds read low",0.951
same,normalized growth,"locus YDR159W, strain sac3, active compounds read low",0.921
same,normalized growth,"locus YDR162C, strain NBP2, active compounds read low",0.926
same,normalized growth,"locus YDR195W, strain ref2",1.05
same,normalized growth,"locus YDR297W, strain sur2, active compounds read low",0.955
same,normalized growth,"locus YDR318W, strain mcm21, active compounds read low",0.972
same,normalized growth,"locus YDR334W, strain swr1, active compounds read low",0.943
same,normalized growth,"locus YDR335W, strain msn5, active compounds read low",0.965
same,normalized growth,"locus YDR388W, active compounds read low",1.04
same,normalized growth,"locus YDR392W, strain spt3, active compounds read low",0.623 (active)
same,normalized growth,"locus YDR502C, strain sam2, active compounds read low",1.04
same,normalized growth,"locus YEL003W, strain gim4, active compounds read low",0.962
same,normalized growth,"locus YEL037C, strain rad23, active compounds read low",0.952
same,normalized growth,"locus YEL061C, strain CIN8 (second series), active compounds read low",0.958
same,normalized growth,"locus YEL061C, strain CIN8, active compounds read low",0.964
same,normalized growth,"locus YER015W, strain faa2, active compounds read low",0.953
same,normalized growth,"locus YER016W, strain bim1, active compounds read low",0.952
same,normalized growth,"locus YER110C, active compounds read low",1.16 [resistant] (active)
same,normalized growth,"locus YER111C, strain swi4, active compounds read low",0.957
same,normalized growth,"locus YER155C, strain BEM2 (second series), active compounds read low",0.699 (active)
same,normalized growth,"locus YER155C, strain BEM2, active compounds read low",1.06
same,normalized growth,"locus YER167W, strain BCK2, active compounds read low",0.907
same,normalized growth,"locus YFR010W, strain ubp6, active compounds read low",0.961
same,normalized growth,"locus YGL078C, strain dbp3, active compounds read low",1.05
same,normalized growth,"locus YGL086W, strain mad1, active compounds read low",0.934
same,normalized growth,"locus YGL167C, strain pmr1, active compounds read low",0.938
same,normalized growth,"locus YGL173C, strain kem1, active compounds read low",0.966
same,normalized growth,"locus YGL227W, strain vid30, active compounds read low",0.946
same,normalized growth,"locus YGL240W, strain doc1, active compounds read low",0.837 (active)
same,normalized growth,"locus YGL248W, strain PDE1, active compounds read low",0.946
same,normalized growth,"locus YGL253W, strain hxk2, active compounds read low",0.903 (active)
same,normalized growth,"locus YGR078C, strain PAC10, active compounds read low",0.945
same,normalized growth,"locus YGR135W, strain pre9, active compounds read low",1.08
same,normalized growth,"locus YGR229C, strain SMI1, active compounds read low",0.722 (active)
same,normalized growth,"locus YGR252W, strain gcn5, active compounds read low",0.884
same,normalized growth,"locus YHR013C, strain ard1, active compounds read low",0.852
same,normalized growth,"locus YHR027C, strain rpn1, active compounds read low",0.968
same,normalized growth,"locus YHR030C, strain SLT2, active compounds read low",0.82 (active)
same,normalized growth,"locus YHR079C, strain IRE1 (second series), active compounds read low",1.08 [resistant] (active)
same,normalized growth,"locus YHR094C, strain hxt1, active compounds read low",1.15 [resistant] (active)
same,normalized growth,"locus YHR129C, strain ARP1, active compounds read low",1.03
same,normalized growth,"locus YHR142W, strain chs7, active compounds read low",0.793 (active)
same,normalized growth,"locus YHR200W, strain rpn10, active compounds read low",1.04
same,normalized growth,"locus YIL066C, strain RNR3, active compounds read low",0.961
same,normalized growth,"locus YIL073C, strain SPO22, active compounds read low",0.834
same,normalized growth,"locus YIL125W, strain kgd1, active compounds read low",0.964
same,normalized growth,"locus YIR030C, strain dcg1, active compounds read low",1.14 [resistant] (active)
same,normalized growth,"locus YJL092W, strain hpr5, active compounds read low",0.954
same,normalized growth,"locus YJL095W, strain BCK1 (second series), active compounds read low",0.916 (active)
same,normalized growth,"locus YJL095W, strain BCK1, active compounds read low",0.656 (active)
same,normalized growth,"locus YJL115W, strain asf1, active compounds read low",0.954
same,normalized growth,"locus YJL129C, strain trk1, active compounds read low",0.95
same,normalized growth,"locus YJL134W, strain LCB3, active compounds read low",0.965
same,normalized growth,"locus YJL154C, strain vps35, active compounds read low",0.959
same,normalized growth,"locus YJL164C, strain tpk1, active compounds read low",0.928
same,normalized growth,"locus YJL166W, strain qcr8, active compounds read low",0.905
same,normalized growth,"locus YJL168C, strain set2, active compounds read low",1.04
same,normalized growth,"locus YJL187C, strain SWE1 (second series), active compounds read low",0.942
same,normalized growth,"locus YJL187C, strain SWE1, active compounds read low",0.949
same,normalized growth,"locus YJR043C, strain POL32, active compounds read low",0.866
same,normalized growth,"locus YJR075W, strain HOC1, active compounds read low",0.994
same,normalized growth,"locus YKL009W, strain mrt4, active compounds read low",0.828 (active)
same,normalized growth,"locus YKL068W, active compounds read low",0.931 (active)
same,normalized growth,"locus YKL085W, strain MDH1 (second series), active compounds read low",0.845 (active)
same,normalized growth,"locus YKL085W, strain MDH1, active compounds read low",0.845 (active)
same,normalized growth,"locus YKL160W, strain elf1, active compounds read low",0.933
same,normalized growth,"locus YKL190W, strain CNB1, active compounds read low",0.952
same,normalized growth,"locus YKR001C, strain vps1, active compounds read low",1.06
same,normalized growth,"locus YKR026C, strain gcn3, active compounds read low",0.91 (active)
same,normalized growth,"locus YKR091W, strain srl3, active compounds read low",0.958
same,normalized growth,"locus YLL001W, strain dnm1, active compounds read low",0.922
same,normalized growth,"locus YLL026W, active compounds read low",0.94
same,normalized growth,"locus YLL041C, strain sdh2, active compounds read low",0.951
same,normalized growth,"locus YLR027C, strain aat2, active compounds read low",0.934
same,normalized growth,"locus YLR039C, strain RIC1, active compounds read low",0.983
same,normalized growth,"locus YLR058C, strain SHM2, active compounds read low",0.999
same,normalized growth,"locus YLR102C, strain apc9, active compounds read low",1.03
same,normalized growth,"locus YLR221C, strain rsa3, active compounds read low",0.91
same,normalized growth,"locus YLR258W, strain gsy2, active compounds read low",0.93
same,normalized growth,"locus YLR262C, strain YPT6 (second series), active compounds read low",0.916
same,normalized growth,"locus YLR262C, strain YPT6, active compounds read low",0.989
same,normalized growth,"locus YLR268W, strain sec22, active compounds read low",0.994
same,normalized growth,"locus YLR320W, strain mms22, active compounds read low",0.824 (active)
same,normalized growth,"locus YLR330W, strain CHS5, active compounds read low",1.02
same,normalized growth,"locus YLR342W, strain FKS1 (second series), active compounds read low",0.839
same,normalized growth,"locus YLR342W, strain FKS1, active compounds read low",0.951
same,normalized growth,"locus YLR357W, strain rsc2, active compounds read low",0.856
same,normalized growth,"locus YLR370C, strain arc18, active compounds read low",0.948
same,normalized growth,"locus YLR371W, strain rom2, active compounds read low",0.965
same,normalized growth,"locus YLR384C, strain iki3, active compounds read low",0.962
same,normalized growth,"locus YLR418C, strain cdc73, active compounds read low",0.948
same,normalized growth,"locus YML016C, strain PPZ1, active compounds read low",0.998
same,normalized growth,"locus YML032C, strain rad52, active compounds read low",0.954
same,normalized growth,"locus YML120C, strain ndi1, active compounds read low",0.92
same,normalized growth,"locus YML124C, strain tub3, active compounds read low",1.13 [resistant] (active)
same,normalized growth,"locus YMR058W, strain fet3, active compounds read low",0.938
same,normalized growth,"locus YMR078C, strain ctf18, active compounds read low",1.1 [resistant] (active)
same,normalized growth,"locus YMR125W, strain sto1, active compounds read low",0.941
same,normalized growth,"locus YMR129W, active compounds read low",0.971
same,normalized growth,"locus YMR205C, strain PFK2, active compounds read low",0.871 (active)
same,normalized growth,"locus YMR223W, strain ubp8, active compounds read low",1
same,normalized growth,"locus YMR231W, strain pep5, active compounds read low",0.97
same,normalized growth,"locus YMR263W, strain SAP30, active compounds read low",0.896
same,normalized growth,"locus YMR307W, strain GAS1, active compounds read low",0.734
same,normalized growth,"locus YNL067W, strain RPL9B, active compounds read low",0.944
same,normalized growth,"locus YNL071W, strain lat1, active compounds read low",0.813 (active)
same,normalized growth,"locus YNL128W, strain TEP1, active compounds read low",1.02
same,normalized growth,"locus YNL153C, strain GIM3, active compounds read low",0.997
same,normalized growth,"locus YNL209W, strain ssb2, active compounds read low",0.977
same,normalized growth,"locus YNL233W, strain BNI4, active compounds read low",0.942
same,normalized growth,"locus YNL248C, strain rpa49, active compounds read low",0.927
same,normalized growth,"locus YNL250W, strain rad50, active compounds read low",0.969
same,normalized growth,"locus YNL271C, strain bni1, active compounds read low",0.938
same,normalized growth,"locus YNL298W, strain CLA4, active compounds read low",0.924
same,normalized growth,"locus YNL307C, strain MCK1, active compounds read low",0.842 (active)
same,normalized growth,"locus YNL322C, strain KRE1 (second series), active compounds read low",0.959
same,normalized growth,"locus YNL322C, strain KRE1, active compounds read low",0.958
same,normalized growth,"locus YNR049C, strain mso1, active compounds read low",0.953
same,normalized growth,"locus YNR052C, strain pop2, active compounds read low",1.14 [resistant] (active)
same,normalized growth,"locus YOL006C, strain TOP1, active compounds read low",0.659
same,normalized growth,"locus YOL012C, strain htz1",0.755
same,normalized growth,"locus YOL147C, strain pex11, active compounds read low",1.08 [resistant] (active)
same,normalized growth,"locus YOR001W, strain rrp6, active compounds read low",0.94
same,normalized growth,"locus YOR061W, strain CKA2, active compounds read low",0.951
same,normalized growth,"locus YOR069W, strain VPS5, active compounds read low",0.958
same,normalized growth,"locus YOR070C, strain gyp1, active compounds read low",0.942
same,normalized growth,"locus YOR080W, strain dia2, active compounds read low",0.947
same,normalized growth,"locus YOR083W, strain WHI5, active compounds read low",0.91
same,normalized growth,"locus YOR106W, strain vam3, active compounds read low",0.922
same,normalized growth,"locus YOR136W, strain idh2, active compounds read low",1.18 [resistant] (active)
same,normalized growth,"locus YOR144C, strain elg1, active compounds read low",1.18 [resistant] (active)
same,normalized growth,"locus YOR184W, strain ser1, active compounds read low",0.959
same,normalized growth,"locus YOR265W, strain rbl2, active compounds read low",0.942
same,normalized growth,"locus YOR270C, strain vph1, active compounds read low",0.71 (active)
same,normalized growth,"locus YOR290C, strain snf2, active compounds read low",0.84 (active)
same,normalized growth,"locus YOR316C, strain cot1, active compounds read low",1.1 [resistant] (active)
same,normalized growth,"locus YPL051W, strain arl3, active compounds read low",0.932
same,normalized growth,"locus YPL055C, strain LGE1, active compounds read low",0.873
same,normalized growth,"locus YPL078C, strain atp4, active compounds read low",0.91
same,normalized growth,"locus YPL106C, strain sse1, active compounds read low",0.84 (active)
same,normalized growth,"locus YPL240C, strain hsp82, active compounds read low",0.952
same,normalized growth,"locus YPL241C, strain CIN2, active compounds read low",0.966
same,normalized growth,"locus YPR119W, strain clb2, active compounds read low",1.03
same,normalized growth,"locus YPR141C, strain kar3, active compounds read low",1
same,normalized growth,"locus YPR163C, strain tif3, active compounds read low",1.03
same,normalized growth,"locus YPR167C, strain met16, active compounds read low",1.04
same,normalized growth,"strain wtn01, active compounds read low",1.05
